Compound activity as filed in PubChem BioAssay.
CDK5 p35 inh: inhibitors of human CDK5/p35 kinase | Q00535+Q15078 | Recombinant CDK5/p35, ADP-Glo luminescence, 60 min | inhibition, % at 10 µM | 330,000 tested, 0.01% active | AID 488839;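 active means highest replicate inhibition of at least 50% and at least 75% of replicates reaching 50%; inconclusive means only one of the two criteria met; inactive means both criteria failed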;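 further: plate controls were DMSO neutral control for no effect and GW8510 at 10 µM for full effect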
PglD DTNB: inhibitors of Campylobacter jejuni PglD acetyltransferase | purified PglD enzyme, DTNB colorimetric CoA detection | inhibition, % at 12.5 µM | 360,000 tested, 0.098% active; in the data active means inhibition above about 16%, passing the limit was not always enough; inconclusive means no clear call, values can overlap the other calls
PvdQ acylase: P. aeruginosa PvdQ acylase inhibition; AID 488965; inhibition, % at 10 µM; 340,000 tested, 0.063% active; purified PvdQ acylase, fluorescence plate reader; in the data active means inhibition above about 30%, passing the limit was not always enough; inconclusive means no clear call, values can overlap the other calls;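 further: 0% = vehicle neutral wells and 100% = reference inhibitor wells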
dFosB act: mouse delta FosB homodimer activation; purified delta FosB, TAMRA-CDK5 oligo fluorescence polarization; percent of positive-control signal above neutral wells; AID 493131; activation, % at 25 µM; P13346; 340,000 tested, 0.99% active;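 active means mean activation above about 17%, with every replicate also reaching it, limit read from the data, passing the limit was not always enough; inconclusive means only one of the two conditions met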
SIRT5 inh: sirtuin-5 (human) deacylase inhibition; Q9NXA8; Purified SirT5, succinyl-peptide AMC, trypsin-coupled fluorescence; inhibition, % at 15 µM; 330,000 tested, 1.1% active; AID 652115; in the data active means inhibition above about 15%; inconclusive means no clear call, values can overlap the other calls
Target sequence (Q9NXA8 whole entry, looked up): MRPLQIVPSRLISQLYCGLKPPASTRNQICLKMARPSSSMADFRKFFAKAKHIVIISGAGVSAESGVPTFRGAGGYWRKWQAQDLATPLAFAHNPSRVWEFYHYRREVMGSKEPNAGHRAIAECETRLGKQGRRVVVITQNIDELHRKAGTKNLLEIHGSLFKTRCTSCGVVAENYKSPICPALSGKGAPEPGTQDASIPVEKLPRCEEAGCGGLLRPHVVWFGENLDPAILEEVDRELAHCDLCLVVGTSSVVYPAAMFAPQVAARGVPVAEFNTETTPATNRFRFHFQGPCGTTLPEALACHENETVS
FGF22 binding: shifts melting point of recombinant human FGF22. Q9HCT0. recombinant FGF22 thermal shift, SYPRO orange fluorescence; percent of sucrose octasulfate shift, DMSO zero. activity (Tm shift, normalised), % at 9.99 µM. 340,000 tested, 1.5% active. AID 651658;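 active means mean Tm shift, scaled 0 neutral to 100 positive control, at about 1.3% or above, every replicate too, limit read from the data; inconclusive means no clear call, values can overlap the other calls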
Target sequence (Q9HCT0 whole entry, looked up): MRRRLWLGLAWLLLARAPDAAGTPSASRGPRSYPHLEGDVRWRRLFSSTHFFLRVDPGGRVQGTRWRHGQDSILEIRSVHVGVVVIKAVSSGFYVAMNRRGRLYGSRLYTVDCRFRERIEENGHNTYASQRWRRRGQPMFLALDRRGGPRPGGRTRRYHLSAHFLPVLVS
* = called active by the depositor; ? = inconclusive; / = no result shown; ! = not confirmed by another sample. Sampled rows, rich in hits. Any-hit rate of the full collection: about 2.8%.

SMILES	CDK5 p35 inh	PglD DTNB	PvdQ acylase	dFosB act	SIRT5 inh	FGF22 binding
O=C(NC(=S)Nc1cccc(NC(=S)NC(=O)c2ccco2)n1)c1ccco1	1	/	3	23*	3	0
C[C@@H]1CN([C@@H](C)CO)C(=O)c2ccccc2-c2ccccc2CO[C@H]1CN(C)S(=O)(=O)c1ccc(Cl)cc1	/	-2	/	/	15*	-1
CSc1nsc(SCC(=O)Nc2nc3ccccc3s2)n1	0	/	2	-9	-1	44*
COc1cccc(NC(=O)c2ccc3c(c2)OCO3)c1	5	4	7	1	0	0
CCN1CCN(c2ccc(S(=O)(=O)N3CCOCC3)cc2NC(=O)c2cc(Cl)nc3ccccc23)CC1	-2	/	-13	-12	-1	41
CCCNC(=O)COC(=O)c1ccc(S(=O)(=O)N2CCCC2)cc1	-10	/	-8	-1	-1	44*
CC(C)C(=O)Nc1ccc(Cl)cc1-c1nc2ccccc2[nH]c1=O	-1	-5	-16	0	-2	0
CS(=O)(=O)Nc1ccc2c(c1)[C@H]1C[C@H](CC(=O)O)O[C@H](CO)[C@H]1O2	/	/	/	/	9	/
O=[N+]([O-])c1cc2cccnc2c2ncccc12	/	-2	/	/	-1	0
COc1ccc(S(=O)(=O)Nc2ccc3c(c2)C(=O)N([C@@H](C)CO)C[C@H](C)[C@H](CN(C)S(=O)(=O)c2ccc(C)cc2)O3)cc1	/	0	/	/	1	0
CC(C)CC#Cc1ccc2c(c1)O[C@@H](CN(C)Cc1ccc3c(c1)OCO3)[C@@H](C)CN([C@@H](C)CO)S2(=O)=O	/	-1	/	/	14*	/
CN(C)Cc1c(-c2ccc(Cl)cc2)nc2ccc(Cl)cn12	1	/	7	-1	1	43*
C[C@@H]1CN([C@H](C)CO)C(=O)CCCn2nncc2CO[C@H]1CN(C)S(=O)(=O)c1ccc(Cl)cc1	/	1	/	/	19*!	0
CC(C)(C)c1nnc2sc(SCC(=O)c3ccccc3)nn2c1=O	-1	0	-9	2	/	/
O=S(=O)(N[C@@H]1CC[C@@H](CCn2cc(C3(O)CCCC3)nn2)O[C@@H]1CO)c1ccc(F)cc1	/	-1	/	/	-4	0
CCC(=O)Oc1ccc(C(=O)Nc2cccc(C(=O)NCC(C)C)c2)cc1	0	/	-2	0	-1	43*
CC(C)(CO)NC(=S)NCc1ccco1	-1	-5	-11	-8	30*	0
CS(=O)(=O)N(CC(=O)NN=C1CCCCCC1)c1ccc(Oc2ccccc2)cc1	-5	-2	-5	-7	2	1
O=C(C[C@H]1C=C[C@H](NS(=O)(=O)c2ccc(F)cc2)[C@H](CO)O1)NC1CCC1	/	-2	/	/	8	0
CC(=O)NC1C(=O)N=C(SCC(=O)Nc2ccc(C(F)(F)F)cc2Cl)NC1=O (configuration not stated)	0	/	-19	0	-1	44*
C[C@@H]1CCCCO[C@H](CN(C)C(=O)Nc2ccc(C(F)(F)F)cc2)[C@@H](C)CN([C@@H](C)CO)C(=O)c2cc(NS(=O)(=O)c3ccc(F)cc3)ccc2O1	/	1	/	/	18*	0
C[C@H](CO)N1C[C@H](C)[C@H](CN(C)C(=O)Nc2ccccc2)OCCCC[C@H](C)Oc2ccc(NS(=O)(=O)c3ccc(F)cc3)cc2C1=O	/	-5	/	/	/	0
CC(C)OC(=O)N(C)C[C@@H]1OCc2cn(nn2)CCCC(=O)N([C@H](C)CO)C[C@H]1C	/	1	/	/	27*	0
CCOC(=O)C1(Cc2ccccc2C)CCCN(C(=O)c2cc(CC)nn2C)C1 (configuration not stated)	0	/	-29	-2	-5	43*
Oc1ccccc1Nc1nc(NCc2ccco2)c2ccccc2n1	-2	/	-10	?	-2	0
SMILES	CDK5 p35 inh	PglD DTNB	PvdQ acylase	dFosB act	SIRT5 inh	FGF22 binding
C[C@@H]1CN([C@@H](C)CO)S(=O)(=O)c2ccc(C#Cc3ccccc3F)cc2O[C@H]1CN(C)CC1CCOCC1	/	2	/	/	9	0
COc1ccc(C(=O)OC/C(O)=C(\C#N)c2nc3ccccc3[nH]2)cc1S(=O)(=O)N1CCOCC1	1	8	-23	1	/	/
CCCCc1nc2sc3c(=O)n(N)cnc3c2c2c1CCC2	-1	3	-13	-10	6	43*
COc1ccc(NC(=O)Nc2ccc3c(c2)C(=O)N([C@@H](C)CO)C[C@@H](C)[C@H](CN(C)S(=O)(=O)c2ccccc2)OCCCC[C@@H](C)O3)cc1	/	0	/	/	15*	0
O=C(Nc1cccc(F)c1)N1CC(=O)N2[C@H](C1)[C@@H](c1ccc(-c3cccc(F)c3)cc1)[C@@H]2CO	/	/	/	/	16*	/
Cc1noc(C)c1NC(=O)N(C)C[C@H]1OCCCC[C@H](C)Oc2ccc(NS(C)(=O)=O)cc2C(=O)N([C@H](C)CO)C[C@@H]1C	/	-2	/	/	/	0
COCC(=O)OCC(=O)N1N=C(c2ccc(Cl)cc2)CC1c1ccco1 (configuration not stated)	0	/	1	-10	-1	44*
O=C(CC1C(=O)NCCN1Cc1ccc(-c2ccccc2)cc1)NCC1CC1 (configuration not stated)	0	/	7	-8	-1	44*
O=C(C1CCN(Cc2cn[nH]c2-c2ccc(F)cc2F)CC1)N1CCOCC1	-2	/	-11	-7	3	44*
CO[C@H]1CN(C)C(=O)c2cc(NC(=O)C3CC3)ccc2OC[C@@H](C)N(C)C[C@H]1C	/	9	/	/	2	0
O=C(Nc1ccc(C(F)(F)F)cc1)N1C[C@@H]2N[C@H](C1)C2c1ccc(-c2cccc(F)c2)cc1 (some centres not stated)	/	/	/	/	15*!	/
CC(=O)Nc1ccc(/C=N/NC(=O)CNS(=O)(=O)c2ccccc2)cc1	0	/	-5	-2	0	0
Cc1ccc(C2CC(c3cccs3)=NN2C(=O)c2ccco2)o1 (configuration not stated)	0	-8	-7	-10	3	44*
COc1ccc(S(=O)(=O)Nc2ccc3c(c2)CC(=O)N([C@H](C)CO)C[C@H](C)[C@@H](CN(C)S(=O)(=O)c2c(C)noc2C)O3)cc1	/	0	/	/	2	0
O=C(O)c1cccc(NC2=C(Cl)C(=O)c3ccccc3C2=O)c1	0	4	5	-7	112*	0
COc1cc(Cl)c(CN2CCCC(CO)(Cc3cccc(Cl)c3)C2)cc1OC (configuration not stated)	1	-1	-5	-11	-4	0
CCOC(=O)c1csc(NC(=O)c2ccc(OCC)cc2)n1	-1	/	-12	-2	-3	43*
CN1C(=O)c2cc(NC(=O)c3cccs3)ccc2OC[C@@H]2O[C@@H](CC(=O)NCC3CC3)CC[C@H]21	/	2	/	/	/	0
O=C(Nc1ccccc1C(=O)O)c1cccc(NC(=O)c2ccco2)c1	-1	-6	-3	-11	-1	/
C[C@H](CO)N1C[C@H](C)[C@H](CN(C)Cc2ccc(Oc3ccccc3)cc2)Oc2ccc(NC(=O)CCCCCC(=O)Nc3ccccc3N)cc2CC1=O	/	2	/	/	30*	0
